Screening data as filed in PubChem.
Shown are actives, neighbours in structure and some others; about 3.3% of the full set was active somewhere.
PNC assembly inh = High Content Assay for Compounds that inhibit the Assembly of the Perinucleolar Compartment; PC3M PTB-GFP, PNC prevalence imaging, 16 h; hits give low values; activity change (PNC), negative = inhibition, % at 10 µM; hit rate 3.1% among 140,000;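 active means readout at or below -70, meaning at least 70% loss of cells showing the perinucleolar compartment, a nuclear body marking cancer cells; inconclusive means readout between -30 and a set limit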;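 further: plate controls were DMSO wells for no effect and camptothecin positive control wells for full effect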
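PC3M cells stably expressing PTB-GFP, 750–1000 cells/well, treated 16 h at 37 °C with compound (23 nl of library stock), in duplicate. After paraformaldehyde fixation and Hoechst stain, imaged at 20x; PNC prevalence scored by image analysis.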
NPSR antagonist = qHTS Assay for Antagonists of the Neuropeptide S Receptor: cAMP Signal Transduction. CHO-NPSR cells, cAMP TR-FRET, antagonist mode. AID 1461, 2008. hit rate 1% among 220,000. Potency, µM (series often up to 38.3 µM), for inactives: top-dose activity change, negative = inhibition, usual class: inhibitors; further: potency means the concentration at half of the fitted maximal effect; on the % scale 0 is the no-effect control and ±100 the full control effect; nearly all actives have a fitted effect of over 50% in size
HTT aggregate = qHTS Multiplex Assay to Identify Dual Action Probes in a Cell Model of Huntington: Aggregate Formation (GFP); Potency, µM (highest dose often 46.1 µM), without a hit: top-dose activity change, negative = inhibition, most hits filed as inhibitors; PC12 HttQ103-GFP aggregates, Acumen cytometry, 40 h; hit rate 1.1% among 220,000; further: potency means the concentration at half of the fitted maximal effect; on the % scale 0 is the no-effect control and ±100 the full control effect; nearly all actives have a fitted effect of over 60% in size
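Aggregate formation scored by laser-scanning cytometer (488 excitation, 500–530 emission) in lysed PC12 cells expressing Q103-GFP after 100 nM tebufenozide induction; library tested in dose series, with ATPLite reagent added in the multiplex.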
HTT cytoprotect = qHTS Multiplex Assay to Identify Dual Action Probes in a Cell Model of Huntington: Cytoprotection (ATP); PC12 HTT-Q103 induced, cytoprotection, ATP luminescence, 40 h; Potency, µM (top dose mostly 56.4 µM), for the others: cytoprotection (ATP increase), usual class: activators; hit rate 0.14% among 230,000; further: potency means the concentration at half of the fitted maximal effect; % of control where 0% means no effect; nearly all actives have a fitted effect of over 45% in size
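Compounds were screened for protection of PC12 cells against cell death after tebufenozide induction (100 nM final) of mutant Huntingtin exon 1 (Q103) fused to GFP.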
ALOX12 inhib = qHTS Assay for Inhibitors of 12-hLO (12-human lipoxygenase). Polyunsaturated fatty acid lipoxygenase ALOX12 (Homo sapiens), P18054. purified 12-hLO, xylenol orange hydroperoxide absorbance. Potency, µM (doses to about 57.1 µM), without a hit: top-dose activity change, negative = inhibition, actives largely listed as inhibitors. hit rate 0.12% among 150,000. AID 1452, 2008; further: potency means the concentration at half of the fitted maximal effect; on the % scale 0 is the no-effect control and ±100 the full control effect; nearly all actives have a fitted effect of over 55% in size
Target sequence (P18054 whole entry, looked up): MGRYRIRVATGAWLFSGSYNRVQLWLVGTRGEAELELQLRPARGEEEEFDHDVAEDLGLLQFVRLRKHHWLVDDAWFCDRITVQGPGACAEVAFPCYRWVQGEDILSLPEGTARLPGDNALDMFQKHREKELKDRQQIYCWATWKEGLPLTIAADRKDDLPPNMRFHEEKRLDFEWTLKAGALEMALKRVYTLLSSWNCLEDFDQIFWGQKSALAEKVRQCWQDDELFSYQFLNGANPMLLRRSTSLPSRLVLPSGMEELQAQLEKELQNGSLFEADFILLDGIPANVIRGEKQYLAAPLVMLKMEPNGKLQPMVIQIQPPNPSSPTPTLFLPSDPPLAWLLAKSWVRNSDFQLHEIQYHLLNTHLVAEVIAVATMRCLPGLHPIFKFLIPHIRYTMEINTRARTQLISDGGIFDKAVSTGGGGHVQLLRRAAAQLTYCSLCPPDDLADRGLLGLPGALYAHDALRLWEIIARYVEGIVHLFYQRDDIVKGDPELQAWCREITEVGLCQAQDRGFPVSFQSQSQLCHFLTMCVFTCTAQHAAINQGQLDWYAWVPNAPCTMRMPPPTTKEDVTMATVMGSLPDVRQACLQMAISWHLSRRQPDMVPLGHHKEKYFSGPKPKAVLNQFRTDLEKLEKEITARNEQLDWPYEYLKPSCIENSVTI
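Xylenol orange chromogenic assay: hydroperoxide from 12hLO oxidises Fe(II), giving red-shifted Fe(III)-XO absorbance. Conditions: 150 nM enzyme, 40 uM arachidonic acid, 25 mM Hepes pH 7.0, 0.01% Triton X-100, 30 min, room temperature.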
IMPase cell inh = qHTS Assay for Identifying the Cell-Membrane Permeable IMPase Inhibitors | Inositol monophosphatase 1 (Rattus norvegicus), P97697 | CHO-M1 cells, IP1 accumulation, HTRF TR-FRET ratio | inhibition (IP1 accumulation), % at 46.1 µM | 120,000 tested, under 10 active; active means well fitted curve in the direction sought with a large enough effect in the signal ratio, not every such curve was filed as active; inconclusive means small, poorly fitted or top-dose-only effect, or a change in a side signal; inactive means no such curve, though single readings can be large or run the other way; the % refers to the signal ratio;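 further: cells stimulated with carbachol in lithium chloride buffer; plate controls were DMSO basal wells for no effect and reference inhibitor wells for full effect; higher means more IMPase inhibition seen as more IP1 and lower FRET ratio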
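CHO-M1, 2000 cells/well, cultured 16–30 h; cpd up to 46 uM; carbachol (50 uM solution, stimulation buffer w/ 50 mM LiCl, pH 7.4), 30 min 37C; IP-One TR-FRET, 10 min RT; Ex 320/Em 665, 620; Hill-fit AC50.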
An asterisk follows results filed as active; ? = inconclusive; / = no result given; [ ] = remark or other dose. Unless noted, the call rests on the fitted dose curve; in most records, active means well fitted curve in the direction sought with a large enough effect; inconclusive means small, poorly fitted or top-dose-only effect, or another doubt; inactive means no such curve, though single readings can be large; an effect the other way counts as inactive or inconclusive.

SMILES	PNC assembly inh	NPSR antagonist	HTT aggregate	HTT cytoprotect	ALOX12 inhib	IMPase cell inh
C[C@H](NC(=O)Nc1cccc(C(F)(F)F)c1)C(=O)O	12	-1%	-8%	1%[10 µM]	-1%	8
COc1ccc(/C=N/Nc2ncc(Br)cn2)c(OC)c1	/	7%	?	3.5µM*	/	/
C=CCSc1nc2ccccc2n1C(=O)/C=C/c1cc(OC)c(OC)c(OC)c1	20	2.5µM*	?	43%	-2%	6
CCc1cc2c(=O)c(-c3nc4ccccc4n3C)c(C)oc2c(CN2CCN(C)CC2)c1O	-17	-12%[46.1 µM]	0%	-3%[10 µM]	9%	-13
Cc1ccc(SCc2ccc(C(=O)Nc3ccccc3C(=O)NC(C)C)cc2)cc1	-87*	-4%[46.1 µM]	-17%	11%[10 µM]	-1%	-19
O=C(Nc1nc2ccc(S(=O)(=O)N3CCCCC3)cc2s1)C1CCCO1 (stereo not drawn)	15	-9%[46.1 µM]	-2%	-25%	-4%	1
CCSc1nnc(NC(=O)c2ccc3ccccc3n2)s1	8	7.9µM*	8%	-60%	-11%	?
O=C(Cn1c(SCC(=O)N2CCCc3ccccc32)nc2ccccc21)N1CCCC1	-100*	0%[46.1 µM]	17%	-2%[10 µM]	1%	-5
COc1ccc(N2C(=O)CC(Sc3nnnn3-c3ccc(F)cc3)C2=O)cc1 (stereo not drawn)	/	-21%	-2%[9.22 µM]	-212%	/	/
COc1cccc(/C=N/NC(=O)c2c(C)nc3ccc(Br)cn23)c1O	/	-15%	2.2µM*	-155%	/	/
C=C1C[C@]23C[C@@]1(O)CC[C@H]2[C@@]12C=C[C@H](O)C(C)(C(=O)O1)[C@H]2[C@@H]3CC(=O)O	/	/	/	35%	/	/
COc1ccc(C)cc1NS(=O)(=O)c1cccc2cccnc12	/	/	/	2%	/	/
COc1ccc(N2CCN(C(=O)c3ccc(NS(=O)(=O)c4ccc(F)c(F)c4)cc3)CC2)cc1	?	-9%[7.67 µM]	10µM*	-13%[10 µM]	-10%	8
COc1ccc2c(c1)C(=O)[C@@H](OC(=O)Nc1cc(OC)c(OC)c(OC)c1)[C@H](c1ccc(OC)c(Br)c1)O2	/	/	/	-49%	/	/
CC1CCCC(NC(=S)NC(=O)c2cncc(Br)c2)C1C (stereo not drawn)	0	-33%	4%	/	5%	/
CC1CCCCN1c1ncnc2ccccc12 (stereo not drawn)	-6	-11%[46.1 µM]	10µM*	-16%	-3%	1
O=C(Nc1cccc(F)c1)N1CCCC2(CCN(C(=O)c3csnn3)CC2)C1	/	/	/	-2%	5%	/
CC(=O)N1C(=O)C2(C(C#N)=C(N)Oc3cc(C)oc(=O)c32)c2ccccc21 (stereo not drawn)	-115*	-9%[46.1 µM]	21%	4%[0.074 µM]	-3%	15
CCCCC(CC)CN1CN(CC(CC)CCCC)CC(C)(N)C1 (stereo not drawn)	/	/	/	21%	3%	/
C=C1C(CCl)(CCl)C2(Cl)C(Cl)C(Cl)C1(Cl)C2(Cl)Cl (stereo not drawn)	/	/	-16%	-34%	-8%	/
CCOc1ccc(-c2cc(C)n3nc(C(=O)Nc4cc(Cl)ccc4O)cc3n2)cc1	/	/	/	/	/	-15
N#C/C(=C\c1ccccc1)c1nc(-c2cc3c(ccc4ccccc43)oc2=O)cs1	/	/	/	/	/	-8
Cc1nn(C)cc1/C=N/NC(=S)Nc1ccccc1	0	2µM*	19%	-26%	-23%	-3
COC(=O)N1CC=CC1(C)C(=O)NCC1CC1 (stereo not drawn)	/	/	/	13µM*	-2%	/
CCCSc1nnc(NC(=O)Nc2ccc(F)cc2)s1	-83*	-12%[46.1 µM]	?	6%[1.9 µM]	-4%	15
SMILES	PNC assembly inh	NPSR antagonist	HTT aggregate	HTT cytoprotect	ALOX12 inhib	IMPase cell inh
COC(=O)c1c(NC(=O)/C=C/C(=O)O)sc(C)c1-c1ccc(C(C)C)cc1	/	13µM*	-30%	-18%[10 µM]	/	/
CCOC(=O)N1CCN(c2c(-c3ccc(C)cc3)c(=O)c2=O)CC1	-100*	-3%[46.1 µM]	-4%	23%[10 µM]	0%	-9
CC(=O)NC(=S)Nc1ccc(-c2nc3ccc(C)cc3s2)cc1	14	10µM*	12%	-11%	-1%	-9
c1ccn(-c2ncnc3sc4c(c23)CCCC4)c1	13	-1%[46.1 µM]	-6%	10%[10 µM]	-7%	1
O=C(/C=C/c1ccccc1)N1CCC(Cc2ccccc2)CC1	-3	-16%[46.1 µM]	5%	-7%	-15%	-19
O=C1CC(Sc2nnnn2-c2ccccc2)C(=O)N1c1cccc(Cl)c1 (stereo not drawn)	39	?	22µM*	26%[10 µM]	-5%	-2[1.84 µM]
COc1ccc(-n2cc(C(=O)c3cc(Cl)ccc3O)cc(C#N)c2=O)cc1	/	-34%	17%	-13%	/	/
COc1ccc(OC)c(-c2nc3c(C)n[nH]c(=O)c3[nH]2)c1	31	0%[46.1 µM]	13µM*	-24%[10 µM]	2%	-5
Cc1cccc(CN2CCN(CC(=O)NCCCN3CCCC3=O)C2=O)c1	-111*	-8%[46.1 µM]	-5%	4%	-1%	12
O=C(Nc1cc(S(=O)(=O)N2CCCCC2)ccc1Cl)c1ccccc1NS(=O)(=O)c1ccc(F)cc1	184	-53%	3.2µM*	-67%[10 µM]	-3%	/
O=C(COc1ccc([N+](=O)[O-])cc1)Nc1ccc(C(=O)NCc2cccnc2)cc1	34	-7%[46.1 µM]	3.5µM*	-152%	7%	-9
COc1ccc(-c2nc3c(c4c2C[C@H](c2ccccc2)OC4)CN(S(=O)(=O)c2ccc(C)cc2)CC3)c(C)c1	/	/	/	-4%[10 µM]	2%[11.4 µM]	/
Cc1ccc(C)c(/C=C/C(=O)c2ccccc(=O)c2O)c1	4	13µM*	-16%	/	-28%	/
O=C(Nc1nnc(-c2ccccc2Cl)o1)c1ccc(S(=O)(=O)N2CCCCCC2)cc1	15	7%[46.1 µM]	10µM*	-65%	1%	-6
CCCc1nc2sc3c(N4CCC(C)CC4)ncnc3c2c2c1CCCC2	/	/	/	/	/	-1
C=CCn1c(SCC(=O)N2CCN(c3ccccc3)CC2)nnc1-c1ccco1	?	-1%[46.1 µM]	5%	0%	3%	4
CC#CCOC(=O)c1c(C)nc2sc3c(c2c1N)CC[C@@H](O)C3	/	/	/	-43%[1.9 µM]	3%	?
Cc1cc(=O)oc(C)c1C(=O)Nc1ccccc1F	/	-12%	-19%[9.22 µM]	-2%[10 µM]	/	/
CCOc1ccc2nc(NC(=O)C3CCCN(S(=O)(=O)c4cccc5nonc45)C3)sc2c1 (stereo not drawn)	3	-28%[46.1 µM]	0%[1.84 µM]	-23%	12%	-6
Cc1c(Cl)cnc(NC(=O)COC(=O)c2nn(C)c(=O)c3ccccc23)c1Cl	-7	18%	-2%	11%[10 µM]	-4%	8
COc1ccc(CCN2C(=O)CC(N3CCOCC3)C2=O)cc1 (stereo not drawn)	-7	0%[46.1 µM]	-1%	1.3µM*	1%	/
c1ccc2c(c1)OCC(c1csc3ncnc(N4CCCCC4)c13)O2 (stereo not drawn)	188	?	11µM*	24%[10 µM]	-1%	?
